The campaign covered roughly 63,000 compounds. About 1,100 (1.7%) were called active. Only a selection was taken, and actives are over-represented in it overall. Results with a measured potency or affinity are listed apart. Unmarked numbers belong to inactive results. No stated cut-off is given here; in the data, active means cytotoxicity above about 50%; inactive means the rest.
Assay: cytotoxicity in HPDE-C7 cells, cell-based, fluorescence, HTS (AID 430);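 further: cells exposed to compound for 48 hours before viability readout; 0% = vehicle and 100% = reference cytotoxic drug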
Details: HPDE-C7 pancreatic duct cells viability, at 10 µM, active compounds read high
With `Cc1[nH]n2c(=O)cc(C(C)(C)C)nc2c1-c1ccccc1` the cytotoxicity was 76.6% (active). For `CN1/C(=C\C(=O)C(F)F)C(C)(C)c2ccccc21`, the cytotoxicity was -24.8%. `FC(F)Oc1cccc2cccnc12` gave a cytotoxicity of -5.8%. In the case of `CC(=O)Nc1cccc(NC(=O)c2ccco2)c1`, the cytotoxicity is reported as -14.2%. Compound `CCOc1ccc(N2C(=O)CC(SC(=NC)Nc3cccc(F)c3)C2=O)cc1` (stereo not drawn) has a cytotoxicity of -18.7%. Work on `CN1CCN(CC#CC2(O)CCCCC2)CC1` yielded a cytotoxicity of -31.9%. `N[C@@H](Cc1ccc(O)c(I)c1)C(=O)O` gave a cytotoxicity of -10.4%. `CC12C=CC3(O1)C(C(=O)N(c1cccnc1)C3C(=O)NC1CCCCC1)C2C(=O)Nc1ccccc1` (stereo not drawn) showed a cytotoxicity of -6.3%. In the case of `Cc1cc(NCCOCCO)n2ncc(-c3ccc(Cl)cc3)c2n1`, the cytotoxicity is reported as 65.6% (active). For `Cc1cc(=O)[nH]c(SCCOc2cccc(C(F)(F)F)c2)n1`, the cytotoxicity was -4.8%. With `Cc1ccc2nc(NC3=NCN(Cc4ccc5c(c4)OCO5)CN3)nc(C)c2c1` the cytotoxicity was 8.3%. For `COc1cc2c(=O)n(Cc3ccco3)c(=O)n(CC(=O)c3cccc(Br)c3)c2cc1OC`, the cytotoxicity was 55% (active). `CCOC(=O)c1sc(NC(=O)c2cc3c(C)nn(-c4ccccc4)c3s2)nc1C` showed a cytotoxicity of 4%. `COCCNC(=O)c1cnn2c(C(F)(F)F)cc(-c3ccc4c(c3)OCO4)nc12` showed a cytotoxicity of 4.1%. In the case of `Cc1csc2ncc(C(=O)Nc3ccccc3F)c(=O)n12`, the cytotoxicity is reported as 51.2% (active). Work on `CCCOc1c(OC)cccc1C1CC(=O)Nc2cc(OC)c(OC)c(OC)c21` (stereo not drawn) yielded a cytotoxicity of 10.7%. With `COc1ccccc1CNC(=O)C1CCCN(S(=O)(=O)c2c(C)[nH]c(=O)[nH]c2=O)C1` (stereo not drawn) the cytotoxicity was -20.9%. With `COc1ccc(C(OC(=O)c2c(C)noc2C)C(=O)NC2CCCC2)cc1` (stereo not drawn) the cytotoxicity was 1.7%. For `COc1cccc(OCCn2c(C)c(/C=N/n3cnnc3)c3ccccc32)c1`, the cytotoxicity was 75.8% (active). `CC1(C)Cc2c(C#N)c(N3CCN(C(=O)c4ccccc4)CC3)nc(-c3ccco3)c2CS1` showed a cytotoxicity of 11.4%. `NC(=O)C(F)(F)C12OC3C4C5CC(C6C5C3C61)C42` (stereo not drawn) showed a cytotoxicity of -3.7%. For `Cc1cc(C(=O)NCCCN2CCOCC2)n(-c2ccccc2)n1`, the cytotoxicity was 1.2%. Work on `COc1ccc(-c2c(C#N)c(SCc3c(C)noc3C)nc3c2C(=O)CC(C)(C)C3)cc1` yielded a cytotoxicity of -11%. Work on `O=C(NCCCN1CCCC1=O)NC12CC3CC(CC(C3)C1)C2` yielded a cytotoxicity of -16.8%. In the case of `CCc1ccc2c(COC(=O)c3n[nH]c4ccccc34)cc(=O)oc2c1`, the cytotoxicity is reported as 8%. Compound `CC(NC(=O)c1cc2c(=O)n(C)c3ccccc3c2n1C)c1ccc2c(c1)OCCO2` (stereo not drawn) has a cytotoxicity of 38.8%. Compound `Cn1c(C(=O)NC2CCCC2)cc2c(=O)n(C)c3ccccc3c21` has a cytotoxicity of 3.5%. Work on `CCOc1cc(Br)c(C(=O)O)cc1OCC` yielded a cytotoxicity of -2.5%. For `Cc1nc(Nc2ccccc2)[nH]c(=O)c1CCC(C)C`, the cytotoxicity was -16.8%. In the case of `CC(C)(C)NC(=O)CSc1nnc(-c2ccco2)n1Cc1ccco1`, the cytotoxicity is reported as -15.8%. With `CCCCCOC(=O)c1ccc(NC(=O)c2ccco2)cc1` the cytotoxicity was 65.9% (active). With `COc1cc(-c2nc3cnccn3c2Nc2ccccc2)ccc1O` the cytotoxicity was 22.1%. In the case of `O=C(Nc1cccc(NC(=O)c2ccc(-c3cccc(Br)c3)o2)c1)c1ccco1`, the cytotoxicity is reported as 63% (active). In the case of `COc1ccccc1C(=O)NCc1ccncc1`, the cytotoxicity is reported as -7.2%. Work on `O=C(O)C1C2C=CC3(CN(Cc4ccco4)C(=O)C13)O2` (stereo not drawn) yielded a cytotoxicity of -6.3%. In the case of `CCN1CCN(c2c(Cl)cccc2NC(=O)c2ccc(Br)o2)CC1`, the cytotoxicity is reported as 1.5%. For `CSc1nc(N)nc(SCC(=O)c2ccccc2)c1C#N`, the cytotoxicity was 13.7%. Work on `CC(C)[C@H](NC(=O)OC(C)(C)C)c1nnc(S(=O)(=O)Cc2c(F)cccc2Cl)o1` yielded a cytotoxicity of -7.3%. For `CS(=O)(=O)Nc1ccc(C(=O)NCCSCc2ccco2)cc1`, the cytotoxicity was -13.9%. `O=C(O)CCc1ccc(-c2cccs2)n1CC1CCCO1` (stereo not drawn) showed a cytotoxicity of -6.9%. With `CCc1cc(C(=O)Cc2nc3ccccc3[nH]2)c(O)cc1O` the cytotoxicity was 9.1%. Compound `O=C(Nc1ccccc1Cl)N1CCN(c2ccc3nnc(-c4ccc(F)cc4)n3n2)CC1` has a cytotoxicity of 17.7%. With `N=c1c2c(n(Cc3ccc(Cl)cc3)c3c1CCC3)CCC2` the cytotoxicity was 34%. `COc1ccc(OC)c(S(=O)(=O)Nc2cc(OC)c(Cl)cc2OC)c1` gave a cytotoxicity of 5.6%. `CCc1nnc(NC(=O)C2CCN(c3nccc(C)n3)CC2)s1` showed a cytotoxicity of -2.7%. `Cc1cc(C(=O)NCc2ccccc2)c(=O)[nH]c1C` showed a cytotoxicity of -2.3%. For `COC(=O)c1ccc(C)c(NS(=O)(=O)c2ccc(OC)cc2)c1`, the cytotoxicity was 68% (active). Compound `COC(=O)/C(=C1/Oc2cc3c(cc2S1)OCO3)C(F)(F)F` has a cytotoxicity of -28.2%.
